# Screens deposited in PubChem BioAssay by several laboratories.
# dFosB activator: activators of delta FosB homodimer, primary screen, biochemical, fluorescence polarization, TAMRA-CDK5 oligo, single point. purified delta FosB; percent of positive-control signal above neutral wells. hit rate 0.99% among 340,000. activation, % at 25 µM. Protein FosB (Mus musculus), P13346;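 active means mean activation above about 17%, with every replicate also reaching it, limit read from the data, passing the limit was not always enough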
# Target sequence (P13346 whole entry, looked up): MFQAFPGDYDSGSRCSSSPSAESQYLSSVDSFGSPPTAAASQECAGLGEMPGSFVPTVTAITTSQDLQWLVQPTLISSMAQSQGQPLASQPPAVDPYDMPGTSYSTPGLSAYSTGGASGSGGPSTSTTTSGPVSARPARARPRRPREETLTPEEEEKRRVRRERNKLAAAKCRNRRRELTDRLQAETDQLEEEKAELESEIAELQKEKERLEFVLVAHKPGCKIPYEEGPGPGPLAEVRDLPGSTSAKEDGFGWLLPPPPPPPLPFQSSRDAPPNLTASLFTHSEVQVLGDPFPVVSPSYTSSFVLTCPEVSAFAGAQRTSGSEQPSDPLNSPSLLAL
# HMGR II inh: inhibitors of E. faecalis class II HMGR, primary screen, biochemical, Enterococcus faecalis | purified E. faecalis HMGR, NADPH absorbance 340 nm kinetic | inhibition, % at 10 µM | hit rate 0.41% among 190,000 | AID 1066, 2008 | HMG-CoA reductase (Enterococcus faecalis, mvaE);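 active means inhibition above a set limit, the median over all tested compounds plus 3 SD, cut at about 9.5% in these data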;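 further: enzyme runs in reverse so mevalonate oxidation gives rising NADPH absorbance; 0% = complete reaction with DMSO and 100% = background rate lacking mevalonate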
# NCF1 inh: p47phox/p22phox peptide binding inhibitors, primary screen, biochemical, uHTS, NADPH oxidase regulatory subunit. inhibition, % at 24.7 µM. fluorescence polarization, 2 h. hit rate 0.53% among 220,000. Neutrophil cytosol factor 1 (Homo sapiens), P14598. AID 1274, 2008;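 active means inhibition above about 30%, limit read from the data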;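 further: 0% = p47phox with labelled peptide and 100% = labelled peptide alone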
# 14-3-3 Bad inh: inhibitors of 14-3-3 zeta/Bad binding, primary screen, biochemical, TR-FRET, bovine 14-3-3 zeta; 14-3-3 protein zeta/delta (Bos taurus), P63103; inhibition, % at 21.7 µM; hit rate 0.71% among 220,000; TR-FRET 14-3-3zeta/Dy647-pBad peptide displacement, 1 h;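 active means inhibition above about 70%, limit read from the data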;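 further: 0% = full 14-3-3 plus peptide FRET controls and 100% = background without 14-3-3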
# Target sequence (P63103 whole entry, looked up): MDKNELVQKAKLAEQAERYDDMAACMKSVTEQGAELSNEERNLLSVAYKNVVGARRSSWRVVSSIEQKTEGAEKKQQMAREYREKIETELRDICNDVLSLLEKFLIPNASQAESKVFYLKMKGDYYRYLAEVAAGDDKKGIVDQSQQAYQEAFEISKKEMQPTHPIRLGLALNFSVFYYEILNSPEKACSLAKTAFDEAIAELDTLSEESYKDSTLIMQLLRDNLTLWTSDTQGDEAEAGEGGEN
# Starred values were filed as active, the others as inactive; / = no result shown; + = active, no number; ! = not confirmed by another sample; [ ] = dose if it differs, or a comment. Rows were chosen to be rich in hits. Some 1.9% of all compounds tested hit in one or more screens of this group.
SMILES,dFosB activator,HMGR II inh,NCF1 inh,14-3-3 Bad inh
CCN1CCN(c2cc(-c3ccccc3)nc3cc(-c4cccc(F)c4)nn23)CC1,3,9.6*,-38,-1
Clc1ccc(SCCn2cncn2)cc1,2,-3,-6,73*
Cc1cc(C)n2nc(SCC(=O)N(C)C)nc2n1,3,-7,-3,-3
COc1ccc(Cc2noc(-c3ccccc3)n2)cc1OC,-1,15*,-3,-3
Cc1ccccc1NC(=O)c1ccc(F)c(S(=O)(=O)NCC2CCCO2)c1 (stereo not drawn),-3,/,/,/
CC1CCc2[nH]c3ccc(C(=O)NCC4CCCO4)cc3c2C1 (stereo not drawn),0,/,/,/
CCOc1ccc(NC(=O)C2CCCN(S(=O)(=O)c3ccc4[nH]c(=O)ccc4c3)C2)cc1 (stereo not drawn),15,/,/,/
COc1ccc(C(=O)NCC(=O)O)cc1,-1,-6,-5,6
O=C(Cc1ccc([N+](=O)[O-])cc1)Nc1ccc(Cl)cc1,-7,-2,77*,-2
Cc1cccc(NC(=O)Cn2c(O)c(N=NC(N)=S)c3ccccc32)c1,40*,/,1,1
COc1cc(/C=C2\SC(=S)N(C(C(=O)O)c3ccccc3)C2=O)ccc1O (stereo not drawn),23*,/,-212,7
Cc1ccc2cccc(SCC(=O)NCc3ccco3)c2n1,-3,-1,-9,3
CCN1CCN(Cc2ccc(NC(=O)c3ccc(C)c(NC(=O)C(=O)c4c[nH]c5ccccc45)c3)cc2C(F)(F)F)CC1,-14,/,59*,21
CC1CC(C)CN(C(=O)COC(=O)Cc2c[nH]c3ccccc23)C1 (stereo not drawn),-1,/,/,/
N#CC1=C(N)OC2=C(CN(Cc3ccccc3)C/C2=C\c2cccnc2)C1c1cccnc1 (stereo not drawn),-8,2,123*,-12
O=C(NCC1CCCO1)c1cc(-c2ccncc2)nc2ccc(S(=O)(=O)N3CCOCC3)cc12 (stereo not drawn),-4,-1,0,10
COc1ccc(S(=O)(=O)O/N=C2\CCCc3ccccc32)cc1,-2,-5,42*,23
O=C(Nc1ccc(OC(F)F)c(Cl)c1)C(c1ccccc1)c1ccccc1,0,2,-8,9
COc1ccc(CN2C(=O)c3cccnc3C2O)cc1 (stereo not drawn),2,-10,-15,87*
c1cncc(-c2nc(-c3ccco3)cs2)c1,1,-1,-6,73*
COC(=O)C1=C(C)N(Cc2ccco2)C(=O)N[C@@H]1c1ccccc1,5,11*,-6,3
CCCOc1cccc(C2C(C(=O)c3cccs3)=C(O)C(=O)N2CCN2CCOCC2)c1 (stereo not drawn),-8,/,/,/
c1ccc(-c2nnc(CSc3ccc4c(c3)OCCO4)o2)cc1,-6,2,-7,-15
CCn1cc(CCC(=O)NC(C)c2ccccc2)c2ccccc21 (stereo not drawn),-4,/,/,/
CC(=NCCc1c(C)[nH]c2ccc(OCc3ccccc3)cc12)C1=C(O)CC(c2ccccc2)CC1=O (stereo not drawn),-15,13*,-9,-13
SMILES,dFosB activator,HMGR II inh,NCF1 inh,14-3-3 Bad inh
CCN1CCN(Cc2ccc(NC(=O)c3cc(NC(=O)C(=O)c4c[nH]c5ccccc45)cc(OC)c3)cc2C(F)(F)F)CC1,-7,/,37*,25
Cc1ccc(C(=O)OCC(=O)Nc2ccc(C(N)=O)cc2)s1,2,/,/,/
Cc1ccc(CNC(=O)c2cc(-c3cc(C)cc(C)c3O)n[nH]2)cc1,15,/,0,0
O=[N+]([O-])c1ccc(-c2ccc(/C=N/Nc3nc(NCc4ccccc4)nc(N4CCOCC4)n3)o2)cc1,21*,0,-58,-1
COC(=O)c1ccc(N)cc1O,-8,-5,-6,1
COc1ccc2c(c1)c1nnc(SCC(=O)N3CCCCC3C)nc1n2C (stereo not drawn),-5,0,-20,-12
COC(=O)c1ccc(-c2ccc([C@H]3[C@H]4C=CC[C@@H](C)[C@@H]4C(=O)N3Cc3ccccc3)c(F)c2)cc1,4,/,-17,-3
Cc1ccccc1N1C(=O)c2sc3nc4c(c(=O)n3c2C1=O)CCC4,-2,2,69*,2
Cc1cccc(OCC(=O)NNC(=O)CCCCC(=O)NNC(=O)COc2cccc(C)c2)c1,0,/,/,/
CC(C)COC(=O)Nc1nnc(SCCOc2ccccc2)s1,-1,13*,-5,-14
O=C(Nc1ccc(Oc2ccccc2)cc1)C1CC1,0,-4,6,-1
O=C(C/C=N/OCc1ccccc1F)c1cnc(-c2ccc(Cl)cc2)s1,-17,4,-14,-3
Cc1ccc(NC2=NCCC2)cc1Cl,-2,1,-2,-3
Nn1cnnc1N/N=C/c1ccc(Cl)c([N+](=O)[O-])c1,-5,5,0,-11
O=C(Nc1ccccc1)Nc1ccc(C(=O)N2CCCC2)cc1,-3,9.6*,-1,-6
Cc1cc(C)c(S(=O)(=O)/N=C2/C=C(Sc3ncn[nH]3)C(=O)c3ccccc32)cc1C,-6,6,54*,76*[fluorescence artefact?]
COc1cccc(NC(=O)c2ccc3snnc3c2)c1,-2,17*,-12,-7
CCC1CCCCN1C(=O)CCCc1ccccc1 (stereo not drawn),-3,/,/,/
O=C(NCC(c1ccco1)N1CCCC1)c1ccccc1F (stereo not drawn),-9,-5,-10,4
Cc1nn(CCC(=O)O)c2nc(-c3cccnc3)cc(C(F)(F)F)c12,-19,-1,-7,73*
Cn1c(O)c(N=NC(=O)c2ccccc2O)c2ccccc21,6,0,-7,0
COc1ccc(C(C)C)cc1S(=O)(=O)NCC1CCCO1 (stereo not drawn),2,/,/,/
CCOC(=O)c1c(C)[nH]c(C(=O)C(C)Cl)c1C (stereo not drawn),-11,9.8*,-8,-8
CCOC(=O)/C(C#N)=C/c1ccc(OC(=O)c2ccccn2)cc1,3,-3,9,81*[fluorescence artefact?]
CC(C)c1ccc(CN2CCC(C(=O)NCc3cccnc3)CC2)cc1,-4,-8,-1,74*
SMILES,dFosB activator,HMGR II inh,NCF1 inh,14-3-3 Bad inh
C=CCSc1nnc(-c2ccncc2)n1-c1ccc(OCC)cc1,-6,3,+,8
Cc1ccsc1/C=C/c1n[nH]c(=O)c(C#N)c1C,-8,/,/,/
N/C(=N\N=C/c1ccc(F)cc1)N/N=C\c1ccc(F)cc1,26*,/,/,/
COc1cc(C2C3=C(Nc4ncnn42)c2ccccc2CC3)cc(OC)c1OC (stereo not drawn),-7,1,7,9
C=CCNC(=S)NNC(=O)CCC(O)CCCCC (stereo not drawn),0,-3,-2,8
COc1ccc(/C=C\C(=O)NCC(=O)N/N=C/c2cccc(OC)c2O)cc1,47*,/,/,/
CC(=O)N/C(=C\c1ccccc1)C(=O)NC(C)C(=O)O (stereo not drawn),5,-5,5,-2
O=C1NC(=S)S/C1=C\C=C\c1ccc([N+](=O)[O-])o1,-11,/,-19,87*
